Reference: the supplement of paper PMC10849652
About 7,900 targets were measured; listed, in parts, are those with a hit and a random draw of the rest. About 0.6% of all pairs of compound and target were hits. Unmarked numbers belong to inactive results.

Key:
Experiment in all cases: log2 fold change, soluble protein after heating vs DMSO (PISA); higher = thermal stabilisation; K562 cells, 10 uM, 30 min; active = over 0.2 and 3.5 SD of the protein, either way, in both replicates (recomputed)
erlotinib = compound: C#Cc1cccc(Nc2ncnc3cc(OCCOC)c(OCCOC)cc23)c1 [erlotinib]
Outline: (§1)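 K562 cells at 2×10^6 cells/mL were given 10 μM compound for 30 min. Aliquots then went through 3 min of heating across 48°C-58°C, were pooled, and were extracted in PBS with 0.5% NP-40 at 4°C, and the supernatant after 21,000xg for 90 min was quantified by TMTpro 16plex LC-MS/MS with channel sums equalised. Thermal stability relative to control samples, from duplicates, is given as log2 fold change.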

[1] = compound: C/C(=N\NC(=O)C1=CC(=CC=C1)S(=O)(=O)N2CCOCC2)/C3=C(C=CC(=C3)Cl)O
Outline: as §1

[2] = compound: C1=CC(=C(C=C1Cl)C2=NC3=NC=CN=C3C(=N2)NC4=CC=NC=C4)F
Outline: as §1

[3] = compound: C1=CC(=CC=C1C2=NC3=C(N2)C=C(C=C3)C(=O)N)OC4=CC=C(C=C4)Cl
Outline: as §1

[4] = compound: C1=CC2=C(C=CC(=C2)/C=C\3/C(=O)NC(=NCC4=CC=CS4)S3)N=C1
Outline: as §1

[5] = compound: C1=CC2=NC=CN=C2C=C1/C=C/3\C(=O)NC(=O)S3
Outline: as §1

[6] = compound: C1=CC=C(C=C1)C2=NC(=C(N2)C3=CC=NC=C3)C4=CC(=C(C=C4)Cl)O
Outline: as §1

[7] = compound: C1=CC=C2C(=C1)C3=NNC4=CC=CC(=C43)C2=O
Outline: as §1

[8] = compound: C1CCN(C1)C(=O)NC2=CC=CC(=C2)NC3=NC=C(C(=N3)NCCC4=CN=CN4)Br
Outline: as §1

[9] = compound: C1CN(CCC1(CC2=CC=C(C=C2)Cl)N)C3=NC=NC4=C3C=CN4
Outline: as §1

IRAK-1-4 Inhibitor I = compound: C1COCCN1CCN2C3=CC=CC=C3N=C2NC(=O)C4=CC(=CC=C4)[N+](=O)[O-] [IRAK-1-4 Inhibitor I]
Outline: as §1

ibrutinib = compound: C=CC(=O)N1CCC[C@@H](n2nc(-c3ccc(Oc4ccccc4)cc3)c3c(N)ncnc32)C1 [ibrutinib]
Outline: as §1

[10] = compound: CC(=O)c1cnc2ccc(-c3cc(Cl)c(O)c(Cl)c3)nc2c1N[C@H]1CC[C@H](CN(C)C)CC1
Outline: as §1

ralimetinib = compound: CC(C)(C)Cn1c(N)nc2ccc(-c3[nH]c(C(C)(C)C)nc3-c3ccc(F)cc3)nc21 [ralimetinib]
Outline: as §1

[11] = compound: CC(C)(O)CC(=O)NCCn1ccc2ncnc(Nc3ccc(Oc4cccc(C(F)(F)F)c4)c(Cl)c3)c21
Outline: as §1

[12] = compound: CC(C)C1=C2N=C(C=C(N2N=C1)NCC3=CC=CC=C3)NCCCCCCN
Outline: as §1

[13] = compound: CC(C)C[C@@H](C=O)NC(=O)[C@H](CC(C)C)NC(=O)[C@H](CC(C)C)NC(=O)OCc1ccccc1
Outline: as §1

pinometostat = compound: CC(C)N(C[C@H]1O[C@@H](n2cnc3c(N)ncnc32)[C@H](O)[C@@H]1O)[C@H]1C[C@@H](CCc2nc3cc(C(C)(C)C)ccc3[nH]2)C1 [pinometostat]
Outline: as §1

[14] = compound: CC1=C(C(CC(=O)N1)C2=CC=C(C=C2)C(F)(F)F)C(=O)NC3=C(C=C4C(=C3)C=NN4)F
Outline: as §1

[15] = compound: CC1=C(C2=C(C=C1)C(=O)C3=CC=CC=C3N2CCCN)C
Outline: as §1

Chain of UniProt Q8TC12 (Q8TC12 whole entry, looked up): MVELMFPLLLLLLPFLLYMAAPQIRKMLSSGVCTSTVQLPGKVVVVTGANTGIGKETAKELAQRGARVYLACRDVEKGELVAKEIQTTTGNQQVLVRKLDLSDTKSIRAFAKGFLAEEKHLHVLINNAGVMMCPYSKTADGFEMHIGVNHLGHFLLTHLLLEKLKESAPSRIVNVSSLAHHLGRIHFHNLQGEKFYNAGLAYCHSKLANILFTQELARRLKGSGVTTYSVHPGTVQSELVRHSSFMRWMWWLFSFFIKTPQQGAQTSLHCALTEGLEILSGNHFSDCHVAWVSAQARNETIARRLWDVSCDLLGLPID
Chain of UniProt Q15418 (Q15418 whole entry, looked up): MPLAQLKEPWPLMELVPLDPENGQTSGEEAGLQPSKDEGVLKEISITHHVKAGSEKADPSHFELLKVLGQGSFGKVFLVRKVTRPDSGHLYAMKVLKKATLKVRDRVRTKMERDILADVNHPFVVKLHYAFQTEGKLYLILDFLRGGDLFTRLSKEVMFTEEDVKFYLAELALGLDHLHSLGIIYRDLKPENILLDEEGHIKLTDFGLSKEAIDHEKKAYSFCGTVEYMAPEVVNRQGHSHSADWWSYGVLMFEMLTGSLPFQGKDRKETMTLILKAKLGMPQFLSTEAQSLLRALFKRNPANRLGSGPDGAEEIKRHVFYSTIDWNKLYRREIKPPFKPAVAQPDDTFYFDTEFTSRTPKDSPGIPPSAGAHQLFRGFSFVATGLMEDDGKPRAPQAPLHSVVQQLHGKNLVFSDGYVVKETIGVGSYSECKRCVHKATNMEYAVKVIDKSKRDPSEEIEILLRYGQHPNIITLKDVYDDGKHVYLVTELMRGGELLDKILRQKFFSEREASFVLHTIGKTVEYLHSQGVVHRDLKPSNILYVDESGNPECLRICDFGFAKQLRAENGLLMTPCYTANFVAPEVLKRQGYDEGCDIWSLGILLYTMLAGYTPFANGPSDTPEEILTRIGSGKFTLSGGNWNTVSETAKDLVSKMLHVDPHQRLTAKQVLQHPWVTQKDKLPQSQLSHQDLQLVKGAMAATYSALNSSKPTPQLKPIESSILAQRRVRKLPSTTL
Chain of UniProt O94979 (O94979 whole entry, looked up): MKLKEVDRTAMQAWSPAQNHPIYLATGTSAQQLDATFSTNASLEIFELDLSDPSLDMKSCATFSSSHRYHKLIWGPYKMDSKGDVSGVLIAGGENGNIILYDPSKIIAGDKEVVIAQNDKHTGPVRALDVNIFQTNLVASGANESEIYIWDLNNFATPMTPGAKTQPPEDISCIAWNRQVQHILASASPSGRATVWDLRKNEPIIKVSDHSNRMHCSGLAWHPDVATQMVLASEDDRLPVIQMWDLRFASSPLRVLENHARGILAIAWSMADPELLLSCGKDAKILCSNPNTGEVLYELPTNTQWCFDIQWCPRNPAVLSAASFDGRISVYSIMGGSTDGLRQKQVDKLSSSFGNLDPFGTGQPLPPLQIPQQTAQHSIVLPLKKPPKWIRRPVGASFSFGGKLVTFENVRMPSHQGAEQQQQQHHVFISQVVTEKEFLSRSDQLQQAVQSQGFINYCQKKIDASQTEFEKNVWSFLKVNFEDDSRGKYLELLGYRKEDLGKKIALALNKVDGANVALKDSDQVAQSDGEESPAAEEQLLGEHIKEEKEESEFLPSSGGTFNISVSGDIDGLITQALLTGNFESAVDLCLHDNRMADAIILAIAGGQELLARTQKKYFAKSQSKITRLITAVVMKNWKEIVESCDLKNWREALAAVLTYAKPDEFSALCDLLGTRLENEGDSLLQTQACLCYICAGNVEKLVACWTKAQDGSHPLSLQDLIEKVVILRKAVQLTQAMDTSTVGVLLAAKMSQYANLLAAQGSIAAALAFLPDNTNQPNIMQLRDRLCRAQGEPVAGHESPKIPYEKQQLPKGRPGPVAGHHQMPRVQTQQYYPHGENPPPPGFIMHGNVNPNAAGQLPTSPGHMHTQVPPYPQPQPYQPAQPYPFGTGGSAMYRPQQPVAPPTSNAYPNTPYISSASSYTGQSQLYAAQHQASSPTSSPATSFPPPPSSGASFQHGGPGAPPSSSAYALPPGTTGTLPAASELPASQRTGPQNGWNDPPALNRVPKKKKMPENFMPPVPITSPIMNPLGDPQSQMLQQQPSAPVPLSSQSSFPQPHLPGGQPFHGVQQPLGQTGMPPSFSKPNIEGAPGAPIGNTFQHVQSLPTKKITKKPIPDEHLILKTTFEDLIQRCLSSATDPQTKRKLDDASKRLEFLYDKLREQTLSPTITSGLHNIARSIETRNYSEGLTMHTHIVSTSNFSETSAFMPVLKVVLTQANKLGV
Chain of UniProt Q9H082 (Q9H082 whole entry, looked up): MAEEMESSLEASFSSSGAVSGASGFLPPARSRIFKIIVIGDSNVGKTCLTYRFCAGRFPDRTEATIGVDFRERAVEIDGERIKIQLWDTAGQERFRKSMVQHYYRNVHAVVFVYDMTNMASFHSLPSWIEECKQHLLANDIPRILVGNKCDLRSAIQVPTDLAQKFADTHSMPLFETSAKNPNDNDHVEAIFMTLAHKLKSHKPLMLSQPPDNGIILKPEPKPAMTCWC
Chain of UniProt Q9UKM9 (Q9UKM9 whole entry, looked up): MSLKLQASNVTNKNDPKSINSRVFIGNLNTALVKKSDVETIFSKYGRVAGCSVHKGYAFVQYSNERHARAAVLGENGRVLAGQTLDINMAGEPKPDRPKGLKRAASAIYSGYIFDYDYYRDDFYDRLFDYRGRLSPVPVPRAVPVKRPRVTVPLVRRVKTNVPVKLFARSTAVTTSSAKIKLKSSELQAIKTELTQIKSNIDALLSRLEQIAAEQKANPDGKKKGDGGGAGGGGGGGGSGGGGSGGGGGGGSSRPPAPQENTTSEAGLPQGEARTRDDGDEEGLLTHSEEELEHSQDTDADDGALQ
Chain of UniProt Q9GZR1 (Q9GZR1 whole entry, looked up): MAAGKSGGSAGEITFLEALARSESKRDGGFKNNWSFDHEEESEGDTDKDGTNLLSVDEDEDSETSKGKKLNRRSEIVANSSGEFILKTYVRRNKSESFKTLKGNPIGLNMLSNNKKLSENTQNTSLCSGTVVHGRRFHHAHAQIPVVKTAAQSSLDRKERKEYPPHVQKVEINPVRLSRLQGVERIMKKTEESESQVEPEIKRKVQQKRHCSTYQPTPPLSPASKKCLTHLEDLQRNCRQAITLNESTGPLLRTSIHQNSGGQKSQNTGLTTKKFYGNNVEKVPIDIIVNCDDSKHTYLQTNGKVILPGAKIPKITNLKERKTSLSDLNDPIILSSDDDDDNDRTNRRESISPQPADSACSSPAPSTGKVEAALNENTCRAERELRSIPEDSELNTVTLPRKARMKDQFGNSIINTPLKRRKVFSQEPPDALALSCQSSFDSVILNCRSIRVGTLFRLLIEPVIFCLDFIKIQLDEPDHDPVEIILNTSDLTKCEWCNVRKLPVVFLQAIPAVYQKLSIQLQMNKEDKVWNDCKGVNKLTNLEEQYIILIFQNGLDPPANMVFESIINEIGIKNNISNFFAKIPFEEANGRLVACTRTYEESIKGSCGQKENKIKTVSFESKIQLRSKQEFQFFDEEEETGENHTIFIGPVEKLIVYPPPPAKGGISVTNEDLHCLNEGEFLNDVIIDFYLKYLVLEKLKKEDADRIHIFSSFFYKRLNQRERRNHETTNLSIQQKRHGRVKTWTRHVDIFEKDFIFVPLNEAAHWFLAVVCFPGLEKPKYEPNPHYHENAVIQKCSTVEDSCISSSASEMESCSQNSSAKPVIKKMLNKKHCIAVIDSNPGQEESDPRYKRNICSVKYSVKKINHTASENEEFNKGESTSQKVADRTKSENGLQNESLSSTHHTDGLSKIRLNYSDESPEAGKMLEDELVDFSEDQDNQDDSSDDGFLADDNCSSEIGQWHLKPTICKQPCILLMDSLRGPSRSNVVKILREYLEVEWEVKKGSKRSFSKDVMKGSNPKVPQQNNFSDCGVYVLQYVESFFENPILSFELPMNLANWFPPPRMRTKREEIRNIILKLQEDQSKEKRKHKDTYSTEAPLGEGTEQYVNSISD
Chain of UniProt Q9UBS8 (Q9UBS8 whole entry, looked up): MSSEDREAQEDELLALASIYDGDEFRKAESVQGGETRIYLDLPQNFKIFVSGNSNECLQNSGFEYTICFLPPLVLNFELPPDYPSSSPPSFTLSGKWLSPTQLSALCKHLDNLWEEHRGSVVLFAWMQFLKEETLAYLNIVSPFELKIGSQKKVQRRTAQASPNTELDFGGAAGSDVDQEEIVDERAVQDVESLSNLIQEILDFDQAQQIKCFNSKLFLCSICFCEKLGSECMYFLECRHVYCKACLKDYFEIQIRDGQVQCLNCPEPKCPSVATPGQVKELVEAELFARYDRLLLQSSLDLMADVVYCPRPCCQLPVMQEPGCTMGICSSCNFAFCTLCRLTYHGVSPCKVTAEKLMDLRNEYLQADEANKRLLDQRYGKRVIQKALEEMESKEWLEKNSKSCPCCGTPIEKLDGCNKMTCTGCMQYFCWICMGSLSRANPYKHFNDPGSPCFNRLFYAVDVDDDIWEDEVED
Chain of UniProt Q15050 (Q15050 whole entry, looked up): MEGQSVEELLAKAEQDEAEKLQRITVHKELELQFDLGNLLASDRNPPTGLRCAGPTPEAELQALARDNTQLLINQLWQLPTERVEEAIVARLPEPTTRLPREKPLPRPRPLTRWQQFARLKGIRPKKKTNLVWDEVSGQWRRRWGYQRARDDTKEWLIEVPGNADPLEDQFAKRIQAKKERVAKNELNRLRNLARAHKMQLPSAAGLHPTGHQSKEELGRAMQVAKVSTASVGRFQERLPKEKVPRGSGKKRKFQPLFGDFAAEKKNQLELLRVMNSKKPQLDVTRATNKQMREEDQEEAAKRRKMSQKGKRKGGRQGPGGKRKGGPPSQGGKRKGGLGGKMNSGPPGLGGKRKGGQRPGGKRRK
Chain of UniProt P61586 (P61586 whole entry, looked up): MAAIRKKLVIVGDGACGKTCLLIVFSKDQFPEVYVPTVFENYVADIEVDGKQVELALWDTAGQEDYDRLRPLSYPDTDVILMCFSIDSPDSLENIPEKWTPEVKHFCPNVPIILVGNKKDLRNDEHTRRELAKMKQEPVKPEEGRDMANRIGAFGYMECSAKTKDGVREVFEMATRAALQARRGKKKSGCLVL

| Target | log2 fold change (erlotinib) | log2 fold change [1] | log2 fold change [2] | log2 fold change [3] | log2 fold change [4] | log2 fold change [5] | log2 fold change [6] | log2 fold change [7] | log2 fold change [8] | log2 fold change [9] | log2 fold change (IRAK-1-4 Inhibitor I) | log2 fold change (ibrutinib) | log2 fold change [10] | log2 fold change (ralimetinib) | log2 fold change [11] | log2 fold change [12] | log2 fold change [13] | log2 fold change (pinometostat) | log2 fold change [14] | log2 fold change [15] |
| --- | --- | --- | --- | --- | --- | --- | --- | --- | --- | --- | --- | --- | --- | --- | --- | --- | --- | --- | --- | --- |
| RHOA (UniProt P61586) | 0.028 | -0.029 | 0.012 | -0.052 | -0.094 | -0.161 | 0.114 | 0.018 | -0.05 | 0.01 | 0.108 | -0.015 | 0.047 | 0.251 | -0.034 | 0.063 | -0.07 | -0.023 | 0.002 | -0.007 |
| RRS1 (UniProt Q15050) | -0.099 | -0.205 | -0.536 | -0.003 | -0.095 | 0.004 | -0.18 | -0.018 | 0.162 | -0.219 | -0.084 | 0.04 | 0.217 | 0.118 | 0.229 | 0.312 | 0.067 | 0.297 | -0.11 | -1 (active) |
| RAP1GDS1 isoform 5 (UniProt P52306) | 0.019 | -0.012 | -0.021 | -0.013 | 0.027 | 0.106 | -0.016 | -0.038 | -0.023 | -0.077 | -0.044 | -0.098 | 0.04 | 0.005 | -0.114 | -0.277 (active) | -0.005 | 0.067 | 0.011 | 0.008 |
| SIDT2 isoform 2 (UniProt Q8NBJ9) | 0.007 | 0.026 | -0.027 | 0.004 | 0.042 | 0.087 | -0.053 | 0.038 | 0.002 | 0.053 | -0.017 | 0.123 | -0.039 | -0.143 | -0.021 | -0.353 (active) | 0 | 0.271 | 0.009 | 0.005 |
| RAB33B (UniProt Q9H082) | 0.059 | 0.031 | 0.028 | -0.029 | -0.08 | -0.012 | -0.079 | 0.025 | -0.016 | 0.118 | 0.072 | 0.016 | -0.019 | -0.092 | 0.027 | 0.113 | 0.112 | -0.015 | -0.011 | -0.002 |
| RPS13 (UniProt P62277) | -0.156 | -0.17 | -0.544 | 0.088 | -0.11 | -0.053 | -0.088 | -0.015 | 0.101 | -0.184 | -0.096 | 0.035 | 0.103 | 0.13 | 0.071 | -0.031 | 0.137 | 0.345 | 0.035 | -0.759 (active) |
| RALY (UniProt Q9UKM9) | 0.018 | -0.072 | -0.541 | 0.189 | -0.144 | 0.154 | -0.11 | 0.038 | 0.008 | -0.22 | -0.315 | 0.001 | -0.21 | -0.029 | 0.055 | -0.101 | 0.083 | 0.129 | 0.068 | -0.311 |
| RPS6KA1 isoform 2 (UniProt Q15418) | -0.032 | 0.104 | -0.082 | 0.107 | 0.034 | 0.039 | -0.135 | -0.377 (active) | -0.093 | 0.023 | -0.013 | -0.062 | -0.167 | -0.429 (active) | -0.092 | -0.164 | 0.059 | -0.006 | 0.017 | 0.018 |
| RNF14 (UniProt Q9UBS8) | -0.006 | 0.038 | 0.048 | 0.043 | 0.015 | -0.019 | 0.014 | -0.029 | 0.002 | 0.071 | 0.019 | 0.006 | 0.011 | -0.008 | -0.035 | -0.039 | 0.014 | -0.075 | 0.006 | -0.05 |
| RDH11 (UniProt Q8TC12) | -0.007 | -0.03 | 0.102 | 0.068 | 0.084 | -0.1 | 0.029 | 0.04 | -0.044 | -0.043 | 0.032 | 0.067 | -0.145 | 0.059 | -0.126 | -0.74 (active) | 0.117 | 0.013 | -0.028 | 0.103 |
| SENP6 (UniProt Q9GZR1) | 0.028 | 0.033 | 0.237 (active) | -0.049 | -0.029 | 0.08 | -0.011 | -0.078 | -0.061 | 0.049 | 0.005 | -0.018 | -0.063 | -0.031 | -0.058 | 0.094 | 0.043 | 0.004 | -0.028 | 0.057 |
| SEC31A (UniProt O94979) | 0.049 | 0.023 | 0.006 | -0.025 | 0.094 | 0.016 | -0.045 | 0.023 | -0.06 | -0.025 | -0.076 | -0.11 | 0.005 | 0.028 | -0.054 | -0.008 | 0.033 | 0.071 | 0.016 | 0.095 |
| SETMAR (UniProt Q53H47) | 0.004 | -0.044 | 0.046 | -0.018 | 0.133 | -0.029 | -0.01 | 0.008 | -0.031 | -0.248 | 0.093 | -0.04 | -0.135 | -0.025 | 0.047 | 0.227 | -0.061 | 0.078 | 0.012 | 0.509 (active) |
| RPL38 (UniProt P63173) | 0.024 | -0.05 | -0.148 | 0.026 | -0.102 | -0.025 | -0.027 | 0.026 | 0.033 | -0.106 | 0.014 | 0.01 | 0 | 0.043 | 0.113 | 0 | 0.124 | 0.07 | 0.013 | -0.026 |
| SDCBP (UniProt O00560) | -0.048 | -0.1 | -0.058 | 0.047 | -0.036 | -0.008 | 0.034 | 0.002 | -0.021 | -0.045 | 0.021 | 0.139 | -0.02 | -0.036 | -0.064 | -0.671 (active) | 0.181 | 0.057 | 0.073 | -0.007 |
| RNASEH2A (UniProt O75792) | 0.041 | 0.085 | -0.062 | 0.019 | 0.119 | -0.038 | -0.026 | 0.065 | -0.016 | -0.115 | 0 | 0.008 | -0.07 | -0.08 | -0.029 | -0.122 | 0.074 | -0.003 | 0.001 | 0.042 |
